Source: PubChem BioAssay (National Center for Advancing Translational Sciences (NCATS))
Pf growth 96h – P. falciparum growth inhibition at 96 hours | P. falciparum luciferase reporter growth, 96 h | Potency, µM (titrated, usually from 28.7 µM), most hits filed as inhibitors | hit rate 6.9% among 320,000 | AID 504834
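Luminescence readout: decreased luciferase signal marks inhibited growth of reporter-expressing P. falciparum in infected red cells (2% hematocrit, 0.05% parasitemia final), exposed to compound two generations (96 h, 37 C, 5% CO2).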
HCMV inh – human cytomegalovirus inhibition; HFF cells, HCMV-luciferase reporter, 72 h; stronger effect = lower value; activity change, negative = inhibition, % at 57.5 µM; hit rate 4.5% among 410,000; in the data active = activity change below about -60%; inconclusive = no clear call, values can overlap the other calls; inactive = above about -39%
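Cell-based, HFFs, 1000 cells/well, 16 h 37C; cpds in DMSO + HCMV-luc, MOI 1 PFU/cell; 72 h 37C; OneGlo luminescence after 5 min RT; norm. to buffer vs Salinomycin 10uM.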
HCV inh – blocks hepatitis C virus | Huh7.5.1 HCVcc-Cre infection, luciferase reporter, 44 h | Potency, µM (series often up to 41.8 µM), most hits filed as inhibitors | hit rate 3.4% among 340,000 | AID 651820
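Seed cells (1,000/well) for 4 h; treat with compound and infect with HCVcc-Cre, moi about 0.5. Incubate 44 h, then detect luciferase activity.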
Pf growth 48h – P. falciparum growth inhibition at 48 hours (one generation); P. falciparum luciferase growth in erythrocytes, 48 h; Potency, µM (doses to about 28.7 µM), hits mostly inhibitors; hit rate 5.9% among 310,000; AID 504832
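Cell-based growth assay: transgenic P. falciparum expressing firefly luciferase, cultured in red cells within RPMI 1640 containing 0.5% w/v Albumax, 24 mM bicarbonate and gentamycin. A drop in luciferase activity indicates inhibition.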
Each line names hits and unclear results; the compound was inactive in the other large screens. Compounds with a hit are over-represented: about 13% of the library has one in this group of screens. Unless noted, calls follow the shape of the dose curve; as a rule, active = well fitted inhibition curve with a large enough effect; inconclusive = small, poorly fitted or top-dose-only effect, or another doubt; inactive = no such curve, though single readings can be large or run the other way.

Cc1ccc(C(=O)CSc2cnc3ccccc3n2)cc1C	HCMV inh -60.9
CCOC(=O)Cc1c(C)nc2cc(-c3ccc(C(C)(C)C)cc3)[nH]n2c1=O	HCV inh 12.6µM (no result: Pf growth 96h)
CCOc1cc(C(=O)NCc2nc(-c3cccc(C)c3)no2)cc(OCC)c1OCC	none (no result: Pf growth 96h, HCV inh, Pf growth 48h)
Cc1nc(SCC(=O)Nc2ccccc2F)[nH]c(=O)c1Cc1ccccc1	none (no result: Pf growth 96h, HCV inh, Pf growth 48h)
O=C(CN1C(=O)COc2ccc(S(=O)(=O)N3CCOCC3)cc21)NCc1ccc(Cl)cc1	none (no result: Pf growth 96h, HCV inh, Pf growth 48h)
COc1ccc(CNC(=O)c2cnn3c(C)c(Cc4ccc(F)cc4)c(C)nc23)cc1	none (no result: Pf growth 96h, HCV inh, Pf growth 48h)
CCc1nc(-c2cc(S(=O)(=O)N3CCN(c4ccccc4)CC3)ccc2OC)no1	none (no result: Pf growth 96h, HCV inh, Pf growth 48h)
Cn1cc(C(=O)N/N=C/c2c(O)ccc3ccccc23)ccc1=O	HCMV inh -98.9, HCV inh 4.47µM, Pf growth 48h 2.62µM
CCCCCc1cc(=O)oc2c(C(CCN3CCCC3)c3ccc(N(C)C)cc3)c(OC)cc(OC)c12 (stereo unspecified)	Pf growth 96h 9.3µM, Pf growth 48h inconclusive
Cc1cnc(NC(=O)Nc2ccc(Cl)cc2)s1	HCMV inh -104, HCV inh inconclusive
COc1ccc(-c2cc3nc(C)c(CCC(=O)N4CCN(c5cccc(Cl)c5)CC4)c(C)n3n2)c(OC)c1	none (no result: Pf growth 96h, HCV inh, Pf growth 48h)
Cc1cc(Nc2ccc(N(C)C)cc2)n2ncnc2n1	Pf growth 48h 2.3µM
O=c1[nH]c(C2CCN(S(=O)(=O)c3ccc(S(=O)(=O)NC4CC4)cc3)CC2)nc2c1nnn2Cc1cccc(F)c1	Pf growth 96h inconclusive, Pf growth 48h 9.28µM
Cc1cc(C)c(NC(=O)COCc2cc(-c3cccs3)on2)c(C)c1	none (no result: Pf growth 96h, HCV inh, Pf growth 48h)
Nc1ccn([C@@H]2O[C@H](CO)[C@H](O)C2(F)F)c(=O)n1	Pf growth 96h 1.5µM, Pf growth 48h 1.9µM (no result: HCMV inh, HCV inh)
O=C(NCCCn1ccnc1)Nc1ccc(Cl)c(Cl)c1	Pf growth 96h 2.1µM, HCMV inh -106, Pf growth 48h 12µM
CNC(=O)CN1C(=O)COc2ccc(S(=O)(=O)N3CCC(C)CC3)cc21	none (no result: Pf growth 96h, HCV inh, Pf growth 48h)
COc1ccc(C(CCN2CCCC(C)C2)c2c(OC)cc(OC)c3c2OC(=O)CC3c2cc(OC)c(OC)c(OC)c2)cc1 (stereo unspecified)	Pf growth 96h 10µM, Pf growth 48h 12µM (no result: HCMV inh)
O=C(CCc1nnc2n(CCc3ccccc3)c(=O)c3ccccc3n12)NCCCN1CCCCC1	Pf growth 96h 3.7µM
O=C(c1cc(C2CC2)nn1-c1ccccc1)N1CCN(S(=O)(=O)c2ccccc2F)CC1	none (no result: Pf growth 96h, HCV inh, Pf growth 48h)
O=C(CSc1n[nH]c(-c2ccccc2)n1)NCCCc1ccccc1	none (no result: Pf growth 96h, HCV inh, Pf growth 48h)
COc1c(O)c(=O)n2c3ccccc3c3ccnc1c32	Pf growth 96h inconclusive, Pf growth 48h 10.4µM
COc1ccc2c(c1)C(=O)N(c1ccc(C)cc1C)C(=O)C2(C)C	Pf growth 96h inconclusive, HCMV inh inconclusive
Oc1ccc(-c2n[nH]c(C(F)(F)F)c2-c2ccccc2)c(O)c1	HCMV inh -82, HCV inh 5.6µM
Cc1ccc(Nc2cc(C)nn2-c2nc(C)cc(C)n2)cc1	HCMV inh inconclusive, HCV inh inconclusive, Pf growth 48h 3.7µM (no result: Pf growth 96h)
CCc1ccc(NC(=O)C2CCCN(S(=O)(=O)c3c(C)noc3/C=C/N(C)C)C2)cc1 (stereo unspecified)	none (no result: Pf growth 96h, HCV inh, Pf growth 48h)
COc1cccc2c1Oc1ncccc1N(C(=O)CCC(=O)NCc1ccc(OC(C)C)cc1)C2	none (no result: Pf growth 96h, HCV inh, Pf growth 48h)
Cc1ccc(S(=O)(=O)Cc2ccc(C(=O)N3CCN(c4ccccn4)CC3)o2)cc1	Pf growth 96h inconclusive (no result: Pf growth 48h)
O=C1/C(=C\c2ccc(O)cc2)SC(=S)N1Cc1ccccc1	Pf growth 96h inconclusive
O=C(CSc1nc2ccsc2c(=O)n1NC(=O)c1ccccc1)NCc1ccco1	none
CCCCCCCCCCCCCCCC(=O)Nc1ccn(C2OC(CO)C(O)C2O)c(=O)n1 (stereo unspecified)	HCMV inh -98 (no result: Pf growth 96h, Pf growth 48h)
CC(C)C(=O)OC/C(O)=C(\C#N)c1nc2ccccc2[nH]1	HCMV inh -65.0
COCC(=O)Nc1ccc(Br)cc1C	Pf growth 96h 5.86µM
COc1ccc(-c2ccc(NS(=O)(=O)c3ccc(OC)c(OC)c3)cc2)nn1	none (no result: Pf growth 96h, HCV inh, Pf growth 48h)
O=C(NCc1cccs1)c1ccc(CSc2nc3ccncc3n2Cc2ccccc2F)cc1	none (no result: Pf growth 96h, HCV inh, Pf growth 48h)
CSc1cccc(NC(=O)C2CCCN(c3ncnc4c3nc3n4CCCCC3)C2)c1 (stereo unspecified)	HCMV inh inconclusive, HCV inh 22µM
CC(C)C[C@H](NC(=O)c1[nH]cnc1C(=O)Nc1ccc(CNC(=O)OC(C)(C)C)cc1)C(=O)OC(C)(C)C	Pf growth 96h 6.6µM, HCV inh inconclusive, Pf growth 48h 8.3µM
CCc1nn(CC(=O)Nc2ccc(C)c(F)c2)c(=O)c2cc3cc(C)ccc3n12	none (no result: Pf growth 96h, HCV inh, Pf growth 48h)
CCCCCn1c(CN2CCN(C(=O)c3ccco3)CC2)nc2c1c(=O)n(C)c(=O)n2C	Pf growth 96h inconclusive, Pf growth 48h 9.28µM
Cc1ccc(S(=O)(=O)c2nc(-c3cccs3)oc2SC(C)c2ccccc2)cc1 (stereo unspecified)	none (no result: Pf growth 96h, HCV inh, Pf growth 48h)
O=C(Nc1cccc(Cl)c1)N1CCN(C2c3ccccc3-c3ccccc32)CC1	Pf growth 96h inconclusive, Pf growth 48h 9.3µM
COc1cc2c(cc1NS(=O)(=O)c1cccc(C#N)c1)n(C)c(=O)n2C	none (no result: Pf growth 96h, HCV inh, Pf growth 48h)
Cn1cccc1Cc1nnc(SCC(=O)N2CCc3ccccc32)n1CCc1ccccc1	Pf growth 96h inconclusive, Pf growth 48h 13.1µM
CCC(C)NC(=O)[C@H]1N2C(=O)c3ccccc3C2SC1(C)C (stereo partly specified)	none
CC(C)COc1ccc(C(=O)N(Cc2cccc(F)c2)C2CCS(=O)(=O)C2)cc1 (stereo unspecified)	none (no result: Pf growth 96h, HCV inh, Pf growth 48h)
Nc1ccn([C@H]2CC[C@@H](CO)O2)c(=O)n1	none
CCc1c(C#N)sc(C(N)=O)c1CC	HCMV inh -73.9
CCOc1ccccc1Nc1nc2ccccc2[nH]1	HCV inh inconclusive, Pf growth 48h inconclusive (no result: Pf growth 96h)
CCC(=O)Nc1nc(C)c(-c2csc(Nc3cccc(O)c3)n2)s1	HCV inh 7.1µM (no result: Pf growth 48h)
COCCCn1c(=S)[nH]c2ncccc2c1=O	Pf growth 96h inconclusive
CCOC(=O)c1c(NC(=O)Nc2ccc(F)cc2)sc2c1CCN(C)C2	Pf growth 96h inconclusive, HCMV inh inconclusive, HCV inh inconclusive, Pf growth 48h 8.3µM
Fc1ccc(NC(=S)Nc2ccc(Br)cc2)cc1	Pf growth 96h inconclusive, HCMV inh -78.5, HCV inh inconclusive
CC1CCCN(CCCNC(=O)c2ccc3c(c2)N(Cc2cccc(Cl)c2)C(=O)c2ccccc2S3(=O)=O)C1 (stereo unspecified)	none (no result: Pf growth 96h, HCV inh, Pf growth 48h)
